From the supplement of paper PMC6555819

What follows are sequences tested on RARb:RXRa (NR concentration 270 nM, RXRa partner concentration 90 nM) (assay: PBM binding z-score (relative to random genomic background probes); higher = stronger binding; sequences stand for … in GC…GCGATTGACAGCGTAGAATGAAGG).
Method in brief: (§1)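 Ligand-free nuclear receptor dimers were applied to custom Agilent 4×180K protein-binding microarrays whose double-stranded probes carried direct-repeat seeds, single-nucleotide variants, half-site ablations and random human genomic background sequences in 34-nt variable regions. Incubation lasted 1 h. Binding z-scores were computed against the random background probes from regression-normalized fluorescence.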
With CGTCCAAGGTTAGAGAGGTCAGTGAATGCCGAGT the PBM binding z-score was 3.66. TCTAGCTGGCCAGAGGGTCACTCAAGAGGTACGG was tested, and the PBM binding z-score was 1.73. For TCTATTAGTTGAGTAGGGCAACCGAAACAGCGGA, the PBM binding z-score was 0.507. With GGAACGAGGGCAAAGTTGAGAGCATCTGTCGACG the PBM binding z-score was 2.61. Work on CCTATGAGTTGACCATAAGGGCAACCGAAGCTCG yielded a PBM binding z-score of 1.72. Sequence CAAACTAGGTCACGAAAGGTCAAAGTAGAATGAC has a PBM binding z-score of 5.71. Work on GCTAGCAGGACATTTGGGTCACTCAATGACGGGC yielded a PBM binding z-score of 1.16. With GCGACTGGGGCAAAGCAGGTTACCAAAAGGTTGG the PBM binding z-score was 1.02. Work on CCTAGTTCGTCAGGAGGTCACACACCGGATATGA yielded a PBM binding z-score of 3.76. With GCTGCTAGGTCAATTGATGGTCAGCTAAAGCTCG the PBM binding z-score was 3.59. With TCTTGTACATCAAAGGTTAAGAAAGCCGAAGCCT the PBM binding z-score was 2.15. In the case of ACTAGTTGGTCAGCTGACGTCACACACAATTCGG, the PBM binding z-score is reported as 0.952. ATATGTAGGTTATCGGGTCGTTCAGTTTGCGCAT gave a PBM binding z-score of 1.42. Work on TCTTGTAGATCCATAGAGGTTAAGAAAGTGCGCT yielded a PBM binding z-score of 0.837. With TCTGCTAGGTCACCGATGGTCAGCTAATCTGCTA the PBM binding z-score was 4.36. With AGTCAAAGTTCAGGACGAGCTAACGTAAAGCACG the PBM binding z-score was 4.11. ACTATGAGTTGACTTAGGGCAACCGATACGACGC gave a PBM binding z-score of 0.974. CCTACTGGGCCAAAAAGGTCATTGACGCCGATAA was tested, and the PBM binding z-score was 3.72. With GCGACTGGGGCACCAGCAGGTTACCATAACTTAA the PBM binding z-score was 1.05. Sequence TGTCAAAGTTCAAGGGTAACGTAAGTATCCACAC has a PBM binding z-score of 5.05. For CCTACTGGGTCAAAAAGGTCATTGATGCCGATAA, the PBM binding z-score was 4.66. TTACCAGGGTGAGCTGAGGTCGTTGATCCAACTC showed a PBM binding z-score of 1.24. TCTTGTACATCAACAGGAGGTTAAGAAAGATCGA gave a PBM binding z-score of 0.66. With TCTTGTAGATCAACAGGAGGTTATGAAAGATCGA the PBM binding z-score was 0.283. In the case of TCATATAGGTAATACAGGTGGAAGTCGGCATCTA, the PBM binding z-score is reported as 0.515. For GCTATTAGTTGAAAGGGCCACCGAATGATTCTCG, the PBM binding z-score was 1.02. With CCTATTAGTTGACTATAAGGGCAACCGAAGCTCG the PBM binding z-score was 1.25. With TATACAGGGTCAAAGGACAGAGTACGAATGTCGA the PBM binding z-score was 4.55. With CCTCGGAGGACAACAAGAGGTCAGAGCTGCCAGA the PBM binding z-score was 3.18. With TCTATTAGTTGAAGCGCAACCGACGAGTCCGTTT the PBM binding z-score was 0.271. With ACAATGAGGTTATACGTAGATCAGGGAAGAAAGT the PBM binding z-score was 1.69. Work on ATCTCTAGGTAACCAAGTTAAGTGAATGCCGAAC yielded a PBM binding z-score of 0.317. Sequence ATCTCCAGGTAACCAAGTTCAGTGAATGCCGAAC has a PBM binding z-score of 0.985. TCTACTAGGTCAGTTGGTCAGCTAACGAGCTGCC showed a PBM binding z-score of 3.46. GCATATAGGTAATACAAGTTGAAAGTCCGATTGT was tested, and the PBM binding z-score was 0.148. For TAGCCTAGGTCATGGGCCAATATACCACGCGAAC, the PBM binding z-score was 3.77. With GCGACTGGGGCAAAGCAGGTTACCCTAAGGTTGG the PBM binding z-score was 0.752. CAAACTAGGTCACCGGAACGTCAAAGTCCGCATG was tested, and the PBM binding z-score was 4.31. Sequence ATCTCTAGTTAAAAGTTCAGTGAATCCCGAGGAT has a PBM binding z-score of 2.2. For ATACCAAGGAGATCGTGAGGTCGTTGATACTAAC, the PBM binding z-score was 0.331.

The sequences below were run on RARb homodimer (NR concentration 270 nM) in the same assay as above.
Method in brief: as §1
CGTCCAAGGTTAGAGAGGTCAGTGAATGCCGAGT gave a PBM binding z-score of 4.23. TCTAGCTGGCCAGAGGGTCACTCAAGAGGTACGG was tested, and the PBM binding z-score was 2.27. Sequence TCTATTAGTTGAGTAGGGCAACCGAAACAGCGGA has a PBM binding z-score of 0.153. For GGAACGAGGGCAAAGTTGAGAGCATCTGTCGACG, the PBM binding z-score was 1.51. CCTATGAGTTGACCATAAGGGCAACCGAAGCTCG was tested, and the PBM binding z-score was 1.98. For CAAACTAGGTCACGAAAGGTCAAAGTAGAATGAC, the PBM binding z-score was 5.89. With GCTAGCAGGACATTTGGGTCACTCAATGACGGGC the PBM binding z-score was 1.56. With GCGACTGGGGCAAAGCAGGTTACCAAAAGGTTGG the PBM binding z-score was 1.39. With CCTAGTTCGTCAGGAGGTCACACACCGGATATGA the PBM binding z-score was 4.54. Work on GCTGCTAGGTCAATTGATGGTCAGCTAAAGCTCG yielded a PBM binding z-score of 2.95. Sequence TCTTGTACATCAAAGGTTAAGAAAGCCGAAGCCT has a PBM binding z-score of 1.84. Work on ACTAGTTGGTCAGCTGACGTCACACACAATTCGG yielded a PBM binding z-score of 0.958. With ATATGTAGGTTATCGGGTCGTTCAGTTTGCGCAT the PBM binding z-score was 1.68. TCTTGTAGATCCATAGAGGTTAAGAAAGTGCGCT was tested, and the PBM binding z-score was 1.25. Sequence TCTGCTAGGTCACCGATGGTCAGCTAATCTGCTA has a PBM binding z-score of 3.6. In the case of AGTCAAAGTTCAGGACGAGCTAACGTAAAGCACG, the PBM binding z-score is reported as 2.77. With ACTATGAGTTGACTTAGGGCAACCGATACGACGC the PBM binding z-score was 1.06. CCTACTGGGCCAAAAAGGTCATTGACGCCGATAA showed a PBM binding z-score of 4.4. With GCGACTGGGGCACCAGCAGGTTACCATAACTTAA the PBM binding z-score was 0.971. Work on TGTCAAAGTTCAAGGGTAACGTAAGTATCCACAC yielded a PBM binding z-score of 3.92. For CCTACTGGGTCAAAAAGGTCATTGATGCCGATAA, the PBM binding z-score was 5.05. TTACCAGGGTGAGCTGAGGTCGTTGATCCAACTC was tested, and the PBM binding z-score was 1.24. Work on TCTTGTACATCAACAGGAGGTTAAGAAAGATCGA yielded a PBM binding z-score of 0.799. With TCTTGTAGATCAACAGGAGGTTATGAAAGATCGA the PBM binding z-score was 0.222. In the case of TCATATAGGTAATACAGGTGGAAGTCGGCATCTA, the PBM binding z-score is reported as 0.159. GCTATTAGTTGAAAGGGCCACCGAATGATTCTCG gave a PBM binding z-score of 1.19. In the case of CCTATTAGTTGACTATAAGGGCAACCGAAGCTCG, the PBM binding z-score is reported as 1.42. Sequence TATACAGGGTCAAAGGACAGAGTACGAATGTCGA has a PBM binding z-score of 3.47. With CCTCGGAGGACAACAAGAGGTCAGAGCTGCCAGA the PBM binding z-score was 3.8. TCTATTAGTTGAAGCGCAACCGACGAGTCCGTTT gave a PBM binding z-score of -0.298. Sequence ACAATGAGGTTATACGTAGATCAGGGAAGAAAGT has a PBM binding z-score of 0.975. Work on ATCTCTAGGTAACCAAGTTAAGTGAATGCCGAAC yielded a PBM binding z-score of 0.215. ATCTCCAGGTAACCAAGTTCAGTGAATGCCGAAC showed a PBM binding z-score of 1.58. Sequence TCTACTAGGTCAGTTGGTCAGCTAACGAGCTGCC has a PBM binding z-score of 2.91. GCATATAGGTAATACAAGTTGAAAGTCCGATTGT was tested, and the PBM binding z-score was 0.185. With TAGCCTAGGTCATGGGCCAATATACCACGCGAAC the PBM binding z-score was 2.95. Sequence GCGACTGGGGCAAAGCAGGTTACCCTAAGGTTGG has a PBM binding z-score of 0.988. For CAAACTAGGTCACCGGAACGTCAAAGTCCGCATG, the PBM binding z-score was 3.74. ATCTCTAGTTAAAAGTTCAGTGAATCCCGAGGAT gave a PBM binding z-score of 2.34. In the case of ATACCAAGGAGATCGTGAGGTCGTTGATACTAAC, the PBM binding z-score is reported as 0.696.
